Measured values: PubChem BioAssay (NCATS)
Records with an inconclusive call do not appear. The source made the active and inactive calls. Calls come from the whole dose curve; as a rule, active = well fitted curve in the direction sought with a large enough effect; inconclusive = small, poorly fitted or top-dose-only effect, or another doubt; inactive = no such curve, though single readings can be large; an effect the other way counts as inactive or inconclusive.

Experiments:
[1] = qHTS of pediatric cancer cell lines to identify multiple opportunities for drug repurposing: Primary screen for TC32 cells (AID 1347089); note: nearly all actives have a fitted effect of over 60% in size
In short: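 Luminescent CellTiter-Glo read-out of metabolically active TC32 cells after 48 h compound exposure. Primary: MIPE 11-point, 0.78 nM–46 µM; NPC 8-point, 0.59 nM–46 µM. Confirmatory: 11-point dilutions.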

[2] = qHTS of pediatric cancer cell lines to identify multiple opportunities for drug repurposing: Primary screen for DAOY cells (AID 1347090); note: nearly all actives have a fitted effect of over 55% in size
In short: (§1)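 Cell viability, CellTiter-Glo luminescence; 500-1,000 cells/well, 8- or 11-point titration, 48 h compound exposure at 37 degrees C, 5% CO2. Controls: DMSO neutral, bortezomib 2.3 µM final as positive.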

[3] = qHTS of pediatric cancer cell lines to identify multiple opportunities for drug repurposing: Primary screen for SJ-GBM2 cells (AID 1347091)
In short: as §1

[4] = qHTS of pediatric cancer cell lines to identify multiple opportunities for drug repurposing: Primary screen for SK-N-MC cells (AID 1347093)
In short: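 Metabolically active cells were quantified by ATP-dependent luminescence (CellTiter-Glo, 15 min at room temperature) following 48 h treatment. Cells had been plated at 500-1,000 per well and settled for 5 h beforehand.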

[5] = qHTS of pediatric cancer cell lines to identify multiple opportunities for drug repurposing: Primary screen for BT-37 cells (AID 1347094)
In short: (§2)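 Following a 5-hour attachment period, cells at 500-1,000/well received compounds and were cultured for 48 hours. CellTiter-Glo was added and luminescence read to estimate viable, metabolically active cells.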

[6] = qHTS of pediatric cancer cell lines to identify multiple opportunities for drug repurposing: Primary screen for NB-EBc1 cells (AID 1347095)
In short: as §2

[7] = qHTS of pediatric cancer cell lines to identify multiple opportunities for drug repurposing: Primary screen for U-2 OS cells (AID 1347096); note: nearly all actives have a fitted effect of over 50% in size
In short: (§3)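 Cells (500-1,000/well) rested 5 h, then received compounds for 48 h; metabolically active cells were measured by CellTiter-Glo luminescence. Final concentrations spanned up to 46 µM (MIPE, 11-point) or 0.59 nM-46 µM (NPC, 8-point) in primary screens, 11-point in follow-ups.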

[8] = qHTS of pediatric cancer cell lines to identify multiple opportunities for drug repurposing: Primary screen for Saos-2 cells (AID 1347097); note: nearly all actives have a fitted effect of over 40% in size
In short: as §2

[9] = qHTS of pediatric cancer cell lines to identify multiple opportunities for drug repurposing: Primary screen for SK-N-SH cells (AID 1347098); note: nearly all actives have a fitted effect of over 65% in size
In short: as §3

[10] = qHTS of pediatric cancer cell lines to identify multiple opportunities for drug repurposing: Primary screen for BT-12 cells (AID 1347101); note: nearly all actives have a fitted effect of over 25% in size
In short: as §3

[11] = qHTS of pediatric cancer cell lines to identify multiple opportunities for drug repurposing: Primary screen for Rh18 cells (AID 1347102); note: nearly all actives have a fitted effect of over 65% in size
In short: as §3

[12] = qHTS of pediatric cancer cell lines to identify multiple opportunities for drug repurposing: Primary screen for OHS-50 cells (AID 1347103); note: nearly all actives have a fitted effect of over 40% in size
In short: as §3

[13] = qHTS of pediatric cancer cell lines to identify multiple opportunities for drug repurposing: Primary screen for RD cells (AID 1347104); note: nearly all actives have a fitted effect of over 55% in size
In short: as §2

[14] = qHTS of pediatric cancer cell lines to identify multiple opportunities for drug repurposing: Primary screen for A673 cells (AID 1347092); note: nearly all actives have a fitted effect of over 45% in size
In short: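 A673 cells (500-1,000 cells/well in growth media) were pre-incubated 5 h at 37 degrees C, then exposed to compounds for 48 h. Viability was read as CellTiter-Glo luminescence; concentration-response curves came directly from the primary screen.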

[15] = qHTS of pediatric cancer cell lines to identify multiple opportunities for drug repurposing: Primary screen for LAN-5 cells (AID 1347100)
In short: as §3

[16] = qHTS of pediatric cancer cell lines to identify multiple opportunities for drug repurposing: Primary screen for MG 63 (6-TG R) cells (AID 1347105); note: nearly all actives have a fitted effect of over 50% in size
In short: as §2

[17] = qHTS of pediatric cancer cell lines to identify multiple opportunities for drug repurposing: Primary screen for control Hh wild type fibroblast cells (AID 1347106); note: nearly all actives have a fitted effect of over 55% in size
In short: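 Cells (500-1,000/well) in growth media were settled 5 h at 37 degrees C, then given compounds for 48 h. Viability was read as CellTiter-Glo luminescence. Primary runs used MIPE at 11 points (0.78 nM-46 µM) and NPC at 8 points (0.59 nM-46 µM); follow-ups used 11 points.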

[18] = qHTS of pediatric cancer cell lines to identify multiple opportunities for drug repurposing: Primary screen for NB1643 cells (AID 1347099); note: nearly all actives have a fitted effect of over 50% in size
In short: as §2
Potency is the fitted concentration of half-maximal effect.

Row | Compound | Potency [1] | Potency [2] | Potency [3] | Potency [4] | Potency [5] | Potency [6] | Potency [7] | Potency [8] | Potency [9] | Potency [10] | Potency [11] | Potency [12] | Potency [13] | Potency [14] | Potency [15] | Potency [16] | Potency [17] | Potency [18]
1 | Nc1nc(Nc2ccc(S(N)(=O)=O)cc2)nn1C(=O)c1c(F)cccc1F | 14.7 µM (active) | 11.8 µM (active) | 3.72 µM (active) | 3.32 µM (active) | 15.3 µM (active) | 5.26 µM (active) | inactive | 13.2 µM (active) | 8.57 µM (active) | 13.7 µM (active) | inactive | 9.68 µM (active) | 11.8 µM (active) |  |  |  |  | 
2 | COc1ccc2c(c1)CC[C@@H](CN(C)CC(=O)O)[C@H]2c1ccccc1 | 3.7 µM (active) | 2.96 µM (active) |  | 1.18 µM (active) | 6.11 µM (active) | 0.662 µM (active) |  | 2.09 µM (active) |  |  |  | 4.32 µM (active) |  | 1.87 µM (active) | 1.05 µM (active) | 2.96 µM (active) | inactive | 
3 | CS(=O)(=O)c1ccc(-c2cnc(N)c(C(=O)Nc3ccccc3)n2)cc1 | inactive | inactive | 5.9 µM (active) | 4.18 µM (active) | inactive |  | inactive | inactive | inactive | inactive | inactive |  |  |  |  | inactive | inactive | inactive
4 | CCCNC(=O)Nc1ccc(Oc2ncnc3cc(OC)c(OC)cc23)cc1Cl | inactive | inactive |  | inactive | inactive |  | inactive | inactive | inactive | inactive | inactive | inactive | inactive | inactive |  |  |  | inactive
5 | Cc1cnc(Nc2ccc(F)cc2Cl)nc1-c1c[nH]c(C(=O)N[C@H](CO)c2cccc(Cl)c2)c1 | inactive | 7.43 µM (active) |  | 2.35 µM (active) | 0.485 µM (active) | 0.833 µM (active) | 7.43 µM (active) | 1.48 µM (active) | 17.1 µM (active) | 0.432 µM (active) | 16.6 µM (active) | 0.544 µM (active) | 2.35 µM (active) | 0.0372 µM (active) | 0.469 µM (active) | 29.6 µM (active) | inactive | 18.7 µM (active)
6 | COc1cc2c(Oc3ccc(-c4cnc(Nc5ccc(F)cc5)n(C)c4=O)cc3F)ccnc2cc1OCCCN1CCOCC1 | 11.7 µM (active) | 18.7 µM (active) | 0.526 µM (active) | 0.833 µM (active) | 24.3 µM (active) | 3.32 µM (active) | 14.8 µM (active) |  | 15.2 µM (active) | 21.7 µM (active) | 2.64 µM (active) |  |  |  | 1.18 µM (active) | 3.72 µM (active) |  | 14.8 µM (active)
7 | COc1cc(=C2C=c3ccccc3=N2)[nH]c1=Cc1[nH]c(C)cc1C | inactive | 14.8 µM (active) | 1.18 µM (active) | 3.72 µM (active) | 7.69 µM (active) | 0.743 µM (active) |  | 4.69 µM (active) | 19.2 µM (active) | 6.85 µM (active) | 10.5 µM (active) | 7.69 µM (active) | 2.96 µM (active) |  | 5.9 µM (active) | 11.8 µM (active) | 10.5 µM (active) | 14.8 µM (active)
8 | Cc1[nH]c2ccccc2c1CCNCc1ccc(C=CC(=O)NO)cc1 | 1.65 µM (active) | 0.469 µM (active) | 0.148 µM (active) |  | 0.273 µM (active) | 0.372 µM (active) | 0.469 µM (active) | 0.264 µM (active) | 0.271 µM (active) | 0.611 µM (active) | 0.0935 µM (active) | 0.153 µM (active) | 0.372 µM (active) |  | 0.105 µM (active) | 0.469 µM (active) | 1.87 µM (active) | 0.187 µM (active)
9 | O=c1[nH]c(=O)n(C2CCCO2)cc1F (centres undefined) | inactive | inactive |  | inactive | inactive | inactive | inactive | inactive | inactive | inactive | inactive | inactive | inactive | inactive | inactive | inactive |  | inactive
10 | Nc1nc(-c2nn(Cc3ccccc3F)c3ncccc23)nc(N)c1N1CCOCC1 | inactive | inactive | inactive |  | inactive | inactive | inactive | inactive | inactive | inactive | inactive |  | inactive |  |  | inactive | inactive | inactive
11 | C[C@]1(CO)CN(c2cc(C(=O)Nc3ccc4c(c3)-c3c(c(C(N)=O)nn3-c3ccc(F)cc3)CC4)c(Cl)cn2)C[C@@]1(C)CO | 18.6 µM (active) | 11.8 µM (active) | 6.62 µM (active) | 1.48 µM (active) | 5.44 µM (active) | 5.9 µM (active) |  |  | 19.2 µM (active) |  | 18.7 µM (active) | 10.9 µM (active) |  |  | 5.26 µM (active) | 9.35 µM (active) |  | 5.9 µM (active)
